Values joined by “and” are separate entries in the source; they are usually repeats but may differ in a detail not shown here. Equal entries are not always repeated. Results filed as inconclusive are left out. Active and inactive are the calls of the source. Calls come from the whole dose curve; as a rule, active = well fitted curve in the direction sought with a large enough effect; inconclusive = small, poorly fitted or top-dose-only effect, or another doubt; inactive = no such curve, though single readings can be large; an effect the other way counts as inactive or inconclusive. Peptide text beside a SMILES is read from it. * marks the point of attachment. Cbz = O=C(OCc1ccccc1)*; CH2F = FC*
Assays:
[1] = target: Cellular tumor antigen p53 (Homo sapiens) (UniProt P04637); assay: Primary qHTS for small molecule compounds that upregulate eGFP-tagged delta133p53alpha (in N-terminal) cells. (AID 2060322); settings: NCI-H358 eGFP-delta133p53alpha fluorescence, 24 h; activation: hits give high values;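 note: 0% = DMSO vehicle and 100% = reference activator; nearly all actives have a fitted effect of over 75% in size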
Cellular tumor antigen p53 (Homo sapiens), sequence (P04637 whole entry, looked up): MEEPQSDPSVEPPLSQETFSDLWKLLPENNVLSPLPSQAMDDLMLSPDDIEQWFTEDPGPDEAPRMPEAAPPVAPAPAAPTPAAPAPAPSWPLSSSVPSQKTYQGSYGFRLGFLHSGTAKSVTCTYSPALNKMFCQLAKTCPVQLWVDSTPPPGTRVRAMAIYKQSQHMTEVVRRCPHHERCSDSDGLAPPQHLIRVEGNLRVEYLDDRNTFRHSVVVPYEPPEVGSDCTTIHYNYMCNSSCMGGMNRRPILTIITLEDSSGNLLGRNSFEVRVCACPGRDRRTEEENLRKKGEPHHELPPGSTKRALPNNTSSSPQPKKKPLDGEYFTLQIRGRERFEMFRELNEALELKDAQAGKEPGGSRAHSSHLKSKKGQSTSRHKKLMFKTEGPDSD
In short: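 NCI-H358 cells pre-induced 24 h with 10 ng/ml doxycycline to express N-terminal eGFP-delta133p53alpha, then dosed 24 h at 37C without doxycycline; fixed, Hoechst-stained, GFP intensity by laser scanning cytometry, normalized to DMSO (0%) and 57.5 uM 5-azacytidine (100%).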

[2] = target: Aldehyde dehydrogenase, mitochondrial (Homo sapiens) (UniProt P05091); assay: qHTS for Inhibitors of the Aldehyde Dehydrogenase Family (ALDH2) Primary screen (AID 2061308); settings: ALDH2 enzyme inhibition qHTS, 1536-well; series mostly up to 56 µM;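 note: plate controls were vehicle for no effect and reference inhibitor for full effect; nearly all actives have a fitted effect of over 55% in size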
[3] = target: Retinaldehyde dehydrogenase 3 (Homo sapiens) (UniProt P47895); assay: qHTS for Inhibitors of the Aldehyde Dehydrogenase Family (ALDH1A3) Primary screen (AID 2061315); settings: ALDH inhibition qHTS; series mostly up to 56 µM;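 note: plate controls were DMSO vehicle for no effect and reference inhibitor for full effect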

COc1ccc(CNCc2cccc3ccccc23)cc1
inactive: activation [1] -2.33% | Potency [2] | Potency [3]

CC1(C(=O)O)CCCC2(C)C3CCC4CC3(CCC12)CC4C(=O)O (stereo not given)
inactive: activation [1] -3.05% | Potency [2] | Potency [3]

COc1c(O)cc2c(c1O)C(=O)O[C@H](C)[C@H]2O
inactive: activation [1] -14.5% | Potency [2] | Potency [3]

CCCOc1ccc(-c2nc(OC)c3ccccc3n2)cc1
inactive: activation [1] -5.67% | Potency [2] | Potency [3]

CC1CC(O)C2(OC1=O)OC1C(O)C3C4CCC5CC(OC6OC(CO)C(O)C(O)C6OC6OC(C)C(O)C(O)C6O)CCC5(C)C4CCC3(C)C1C2C (stereo not given)
inactive: activation [1] -0.893% | Potency [2] | Potency [3]

CC(C)=CCC[C@](C)(O[C@@H]1O[C@H](CO[C@@H]2OC[C@@H](O)[C@H](O)[C@H]2O)[C@@H](O)[C@H](O)[C@H]1O)[C@H]1CC[C@]2(C)[C@@H]1[C@H](O)C[C@@H]1[C@@]3(C)CC[C@H](O[C@@H]4O[C@H](CO)[C@@H](O)[C@H](O)[C@H]4O)C(C)(C)[C@@H]3CC[C@]12C
inactive: activation [1] 6.33% | Potency [2] | Potency [3]

NCCCC[C@H](NC(=O)[C@@H]1Cc2ccccc2CN1C(=O)CCC(=O)c1ccccc1)C(=O)NCC(c1ccccc1)c1ccccc1
inactive: activation [1] -6.33% | Potency [2] | Potency [3]

CC(C)=C1C[C@@]2(C)C(=CC1=O)CC[C@@H](O)[C@@H]2C
inactive: activation [1] 4.58% | Potency [2] | Potency [3]

C=C1[C@@H]2CC[C@@]3(C)[C@H](c4ccoc4)OC(=O)C[C@]13O[C@H]1CC(=O)C(C)(C)[C@H](C(O)C(=O)OC)[C@]12C (stereo not given in full)
inactive: activation [1] 8.04% | Potency [2] | Potency [3]

CCC(C)C(=O)O[C@H]1[C@@H](OC(=O)c2ccoc2)C[C@](C)(O)[C@]23OC(C)(C)[C@H](C[C@H](OC(=O)c4ccoc4)[C@]12COC(C)=O)[C@H]3OC(C)=O (stereo not given in full)
inactive: activation [1] 17.6% | Potency [2] | Potency [3]

C/C=C/C=C/C(=O)O[C@@H]1C=C2COC(=O)[C@]2(O)[C@@]2(C)CCCC(C)(C)[C@H]12
inactive: activation [1] -3.82% | Potency [2] | Potency [3]

COc1cc(/C=C/C(=O)OC2[C@H](O)CC(O)(C(=O)O)C[C@H]2O)ccc1O (stereo not given in full)
inactive: activation [1] 7.63% | Potency [2] | Potency [3]

CC1=C2[C@@H]([C@H](C)CC[C@H]2/C=C(\C)C(=O)O)[C@H](O)C1
inactive: activation [1] -10.7% | Potency [2] | Potency [3]

CC(=O)O[C@@H]1[C@H](OC(C)=O)C[C@@]2(C)C(CC[C@@H](C)[C@]23Cc2c(O)cc4c(c2O3)CN([C@@H](CCC(=O)O)C(=O)O)C4=O)C1(C)C (stereo not given in full)
inactive: activation [1] -9.92% | Potency [2] | Potency [3]

O=C1Nc2ccc(O)cc2O[C@H]1O[C@@H]1O[C@H](CO)[C@@H](O)[C@H](O)[C@H]1O
inactive: activation [1] -16.8% | Potency [2] | Potency [3]

COc1cc(C(C)=O)ccc1O[C@@H]1O[C@H](CO[C@@H]2OC[C@@H](O)[C@H](O)[C@H]2O)[C@@H](O)[C@H](O)[C@H]1O
inactive: activation [1] 9.16% | Potency [2] | Potency [3]

CC1(C)CC[C@]2(C(=O)O)CC[C@]3(C)C(=CCC4[C@@]5(C)C[C@@H](O)[C@H](O)[C@@](C)(CO)C5[C@H](O)C[C@]43C)[C@@H]2C1 (stereo not given in full)
inactive: activation [1] -19.8% | Potency [2] | Potency [3]

CC1=CC(=O)C2C(C)(C)CC(O)CC2(C)C1CO (stereo not given)
inactive: activation [1] -17.6% | Potency [2] | Potency [3]

CC(=O)OC1CC(C(C)(C)O)OC2CCC3(C)OC4=C(C(=O)C=C5C(C)C(OC(C)=O)C6(C)C(C)OC546)C(O)C3C12C (stereo not given)
inactive: activation [1] 2.68% | Potency [2] | Potency [3]

C[C@H]1CC[C@@]2(OC1)O[C@H]1CC3C4CC[C@H]5C[C@@H](O[C@@H]6O[C@H](CO)[C@H](O[C@@H]7O[C@H](CO)[C@@H](O)[C@H](O[C@@H]8OC[C@@H](O)[C@H](O)[C@H]8O)[C@H]7O[C@@H]7O[C@H](CO)[C@@H](O)[C@H](O)[C@H]7O)[C@H](O)[C@H]6O)[C@H](O)C[C@]5(C)C4=CC(=O)[C@]3(C)[C@H]1[C@@H]2C (stereo not given in full)
inactive: activation [1] 6.11% | Potency [2] | Potency [3]

CC(=O)OC[C@@]12[C@H](O)C[C@@H](C)[C@]3(C[C@@H](c4ccoc4)OC3=O)[C@H]1C[C@H](O)C[C@]21CO1
inactive: activation [1] 27.5% | Potency [2] | Potency [3]

CC(C)=CCC[C@](C)(O[C@@H]1O[C@H](CO)[C@@H](O)[C@H](O)[C@H]1O)[C@H]1CC[C@]2(C)[C@@H]1[C@H](O)CC1[C@@]3(C)CC[C@H](O)C(C)(C)C3[C@@H](O[C@@H]3O[C@H](CO)[C@@H](O)[C@H](O)[C@H]3O)C[C@]12C (stereo not given in full)
inactive: activation [1] 15.3% | Potency [2] | Potency [3]

C[C@@H](Nc1cc(NS(=O)(=O)N2CCC2)nc(SCc2cccc(F)c2F)n1)[C@@H](O)CO
inactive: activation [1] -20.5% | Potency [2] | Potency [3]

CC1=CC(=O)[C@H]2C(C)(C)CCC[C@]2(C)[C@@]1(O)CO
inactive: activation [1] -29% | Potency [2] | Potency [3]

COC(=O)CC[C@H](NC(=O)[C@H](CC(C)C)NC(=O)OCc1ccccc1)C(=O)N[C@@H](Cc1cnc[nH]1)C(=O)N[C@@H](CC(=O)OC)C(=O)CF (Cbz-LE(OMe)HD(OMe)-CH2F)
inactive: activation [1] 23.7% | activity change, negative = inhibition [2] -2.9% [at 11.2 µM] | activity change, negative = inhibition [3] -9.94% [at 11.2 µM]

C=CC[C@]12C[C@@H](OC)C(=O)C(OC)=C1O[C@@H](c1cc(OC)c3c(c1)OCO3)[C@@H]2C
inactive: activation [1] -13.4% | Potency [2] | Potency [3]

C[C@H](CN1CCCC1)C(=O)c1ccc(C(F)(F)F)cc1
inactive: activation [1] 21% | Potency [2] | Potency [3]

CC(=O)O[C@H]1[C@H](O)C[C@@]2(C)C(CC[C@]3(C)C2CC=C2C4CC(C)(C)CC[C@]4(C(=O)O)CC[C@]23C)C1(C)C (stereo not given in full)
inactive: activation [1] -12.5% | Potency [2] | Potency [3]

Cc1cc(O[C@@H]2O[C@H](COC(=O)CC(=O)O)[C@@H](O)[C@H](O)[C@H]2O)c(C(C)C)cc1O
inactive: activation [1] 0.763% | Potency [2] | Potency [3]

C[C@]1(OC(=O)/C=C/c2ccccc2)C[C@@H](O)[C@]2(O)C=CO[C@@H](O[C@@H]3O[C@H](CO)[C@@H](O)[C@H](O)[C@H]3O)[C@@H]21
inactive: activation [1] -8.93% | Potency [2] | Potency [3]

C=C(C(=O)OC)C1C(O)CC2(C)C(=O)CCC(O)(CO)C2C1O (stereo not given)
inactive: activation [1] -14.3% | Potency [2] | Potency [3]

CC(=O)NC(Cc1ccccc1)C(=O)O (stereo not given)
inactive: activation [1] 1.67% and 0% | Potency [2] | Potency [3]

C=C(C(=O)O)[C@@H]1CC=C2CCC[C@H](C)[C@@]2(C)C1
inactive: activation [1] -21.4% | Potency [2] | Potency [3]

COc1cc(CN(CCN)C(=O)c2cccs2)ccc1OCc1ccccc1
inactive: activation [1] 24.3% | Potency [2] | Potency [3]

CC(C)(C)c1ccc(S(=O)(=O)Nc2ccc(Cl)cc2C(=O)c2cc[n+]([O-])cc2)cc1
inactive: activation [1] -16.3% | Potency [2] | Potency [3]

C=C1C2(CCC(=O)OC2(C)C)CC(OC(=O)/C(C)=C/C)C2(C)C13OC14C(=O)OC(C)(C(=O)C12C(=O)OC4C)C3OC(C)=O (stereo not given)
inactive: activation [1] -0.763% | Potency [2] | Potency [3]

Cc1cn2c(N)c(Cl)cc(C(=O)NCC3CCN(CC(C)C)CC3)c2n1
inactive: activation [1] -0.893% | Potency [2] | Potency [3]

COC(=O)C12CCC(C)C(C)C1C1=CCC3C4(C)CCC(OC(C)=O)C(C)(C)C4CCC3(C)C1(C)CC2 (stereo not given)
inactive: activation [1] -12.2% | Potency [2] | Potency [3]

CC1CCC2C(=CCC(O)C2(C)C)C1(C)Cc1c(O)cc(CO)c(C=O)c1O (stereo not given)
inactive: activation [1] 9.92% | Potency [2] | Potency [3]

CCC(C)C(=O)O[C@H]1CCC=C2C=C[C@H](C)[C@H](CC[C@@H](O)C[C@@H](O)CC(=O)O)[C@H]21 (stereo not given in full)
inactive: activation [1] -32.8% | Potency [2] | Potency [3]

CC#CCn1c(N2CCCC(N)C2)nc2c1c(=O)n(Cc1nc(C)c3ccccc3n1)c(=O)n2C (stereo not given)
inactive: activation [1] 5.67% | Potency [2] | Potency [3]

C=C[C@]1(C)C[C@H](O)[C@H]2C(=C)C(=O)O[C@@H]2[C@H]1C(=C)CO
inactive: activation [1] 17.9% | Potency [2] | Potency [3]

CC(=O)c1c(C)cc(O)cc1O[C@@H]1O[C@H](CO)[C@@H](O)[C@H](O)[C@H]1O
inactive: activation [1] -17.6% | Potency [2] | Potency [3]

C=C[C@H]1[C@H](O[C@@H]2O[C@H](CO)[C@@H](O)[C@H](O)[C@H]2O)OC=C(C(=O)OC)[C@H]1CCO
inactive: activation [1] -7.63% | Potency [2] | Potency [3]

C[C@H]1[C@H](C)CC[C@]2(C(=O)O[C@@H]3O[C@H](CO)[C@@H](O)[C@H](O)[C@H]3O)CC[C@]3(C(=O)O)C(=CCC4[C@@]5(C)CC[C@H](O[C@@H]6O[C@H](CO)[C@@H](O)[C@H](O)[C@H]6O)C(C)(C)C5CC[C@]43C)[C@H]12 (stereo not given in full)
inactive: activation [1] 2.68% | Potency [2] | Potency [3]

CC1CC(O)C2(C)C(C(=O)O)=CCCC2C1(C)CCc1ccoc1 (stereo not given)
inactive: activation [1] 8.93% | Potency [2] | Potency [3]

Fc1ccccc1-c1nc2ccn(Cc3ccc(-c4ccc(C(F)(F)F)cc4C(F)(F)F)nn3)cc-2n1
inactive: activation [1] 17% | Potency [2] | Potency [3]

COC(=O)c1cc(Br)cnc1N1CCC(NC2CCCCC2)C(O)C1 (stereo not given)
inactive: activation [1] -10.3% | Potency [2] | Potency [3]

CCOC(=O)c1csc(Nc2ccc(Cl)cc2)n1
inactive: activation [1] -7% | Potency [2] | Potency [3]

CCc1cc(CC[C@]2(C3CCCC3)CC(O)=C(Cc3nc4nc(C)cc(C)n4n3)C(=O)O2)cc(CC)n1
inactive: activation [1] -29.5% | Potency [2] | Potency [3]
